Bioassay records deposited in PubChem BioAssay by several laboratories.
NR3A LBD binder – modulates the human NR3A ligand-binding domain | Tm shift relative to glycine control, % at 25 µM | actives 2.5% (n = 340,000) | NR3A LBD differential scanning fluorimetry, Tm shift; 0% = protein alone, 100% = glycine-bound protein;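 active means melting temperature shift of at least 10% of the positive control shift, at one fixed dose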
EBNA-1 inh – blocks EBNA-1 binding to DNA. AID 1950. inhibition, % at 14.8 µM. actives 0.34% (n = 300,000). EBNA-1 DNA binding, fluorescence polarization; in the data active means inhibition above about 28%
TPT1 inhibitor – C. albicans TPT1 enzyme inhibition | actives 0.81% (n = 300,000) | inhibition, % at 5 µM | recombinant caTPT1, FP RNA substrate dephosphorylation;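 active means inhibition above the mean of all tested compounds plus 3 SD, set per screening campaign, cut at about 24% in these data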;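 further: plate controls were DMSO alone for no effect and ferristatin control at 100 nM for full effect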
ZTA counter – blocks Epstein-Barr virus ZTA, an EBNA-1 counter-screen; inhibition, % at 11 µM; actives 0.15% (n = 320,000); AID 2234; ZTA-DNA binding, fluorescence polarization; in the data active means inhibition above about 33%
Target sequence (P03206 whole entry, looked up): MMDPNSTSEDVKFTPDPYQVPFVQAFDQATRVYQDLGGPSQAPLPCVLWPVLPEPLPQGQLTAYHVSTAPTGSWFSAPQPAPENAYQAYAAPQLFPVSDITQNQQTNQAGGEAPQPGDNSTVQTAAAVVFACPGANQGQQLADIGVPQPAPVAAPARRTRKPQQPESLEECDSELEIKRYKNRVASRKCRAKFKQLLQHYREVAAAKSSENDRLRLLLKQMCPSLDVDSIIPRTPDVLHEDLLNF
Rpn11 block – inhibitors of human proteasome Rpn11 | O00487 | human 26S proteasome, Ub4-pepOG fluorescence polarization; 20S core pre-blocked with epoxomicin | inhibition, % at 20 µM | actives 0.59% (n = 360,000) | AID 588493;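 active means inhibition at 20 µM, scaled to each plate's controls, above about 33%, limit read from the data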
Target sequence (O00487 whole entry, looked up): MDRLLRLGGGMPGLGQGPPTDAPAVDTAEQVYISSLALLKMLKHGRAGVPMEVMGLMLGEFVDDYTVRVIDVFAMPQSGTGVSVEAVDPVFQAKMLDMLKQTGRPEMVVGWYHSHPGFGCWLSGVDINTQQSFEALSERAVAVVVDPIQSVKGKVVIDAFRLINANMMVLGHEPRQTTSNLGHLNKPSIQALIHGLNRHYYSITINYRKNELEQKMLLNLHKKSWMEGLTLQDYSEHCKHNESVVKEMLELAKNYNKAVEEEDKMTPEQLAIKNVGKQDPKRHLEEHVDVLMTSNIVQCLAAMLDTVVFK
dFosB act – mouse delta FosB homodimer activation | purified delta FosB, TAMRA-CDK5 oligo fluorescence polarization; percent of positive-control signal above neutral wells | AID 493131 | activation, % at 25 µM | actives 0.99% (n = 340,000) | P13346;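 active means mean activation above about 17%, with every replicate also reaching it, limit read from the data, passing the limit was not always enough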
* marks the source's active call; other numbers are inactive results; / = not tested or not shown. Most compounds without a hit are left out; they make up all but 4.5% or so of the library.

SMILES	NR3A LBD binder	EBNA-1 inh	TPT1 inhibitor	ZTA counter	Rpn11 block	dFosB act
COc1cc(C(=O)Nc2cc(C(F)(F)F)ccc2N2CCOCC2)ccc1OCC(=O)N1CCOCC1	0	-4	0	8	-1	-3
CCOC(=O)NC(=O)/C(N=Nc1ccc(C(F)(F)F)cc1)=C(\C)O	154*	1	-2	-15	-7	4
CN1CCN(C(=O)c2ccc(N3CCCC3=O)cc2)CC1	333*	-9	2	9	3	1
COc1ccc(NC(=O)COC(=O)CCCc2c[nH]c3ccccc23)cc1	21*	2	1	6	-4	-1
S=C(NCCc1ccccc1)Nc1cnc2ccccc2c1	14*	6	-5	7	2	-13
Cc1n[nH]c(C)c1S(=O)(=O)N1CCOCC1	14*	7	1	9	-5	1
Cc1ccc(S(=O)(=O)Nc2ccc(C(=O)NCc3ccccn3)cc2)cc1	13*	2	-5	10	-22	-1
CCOc1ccc(C(=O)NC(C(=O)NCc2cccnc2)C(C)C)cc1 (stereo unspecified)	-1	-8	-2	-2	5	3
CC(C)(c1ccccc1)c1ccc(OCCn2cnc3ccccc3c2=O)cc1	21*	5	-2	33	-3	-2
CCNC(=O)N1C(=O)C2(OCCO2)c2ccccc21	0	5	-3	22	0	1
Cc1ccc(N2CCCC2=O)cc1S(=O)(=O)N1CCOCC1	-1	2	-2	9	-2	-1
O=C(CN1C(=O)COc2ccc(S(=O)(=O)N3CCCCC3)cc21)NCc1ccccc1Cl	0	-16	2	-15	-4	-14
Cc1sc2ncnc(Nc3ccc(O)cc3)c2c1C	2	2	-2	13	-1	8
O=C(COC(=O)C1CC(O)CN1S(=O)(=O)c1ccccc1[N+](=O)[O-])c1ccc[nH]1 (stereo unspecified)	1	/	/	-25	6	-10
N#Cc1ccccc1N1CCN(C(=O)c2ccc(NC(=O)c3ccc(Br)o3)cc2)CC1	-2	2	5	-18	4	-2
CCC(Oc1ccccc1)C(=O)Nc1ccccc1C(=O)N1CCCCC1 (stereo unspecified)	10	11	-2	14	3	-4
COc1ccc(-c2c(-c3cc(OC)cc(OC)c3)sc3ccc(OC)cc23)cc1	13*	/	/	/	3	7
FC(F)Oc1ccc(NC(=S)NC2CCSc3ccccc32)cc1 (stereo unspecified)	17*	/	/	/	3	-3
O=C(Cc1ccc(Cl)cc1)Nc1ccc(-c2cc3ccccc3oc2=O)c(Cl)c1	19*	0	-2	-15	20	-8
CC(C)=CC(=O)OCc1cc([N+](=O)[O-])cc2c1OCOC2	1	-1	0	12	-6	-9
CCn1c2ccccc2c2cnc(N=CN(C)C)c(C#N)c21	0	-8	0	-20	-1	-3
CC(C)(C)C(=O)OCc1nc(-c2ccc(C(F)(F)F)cc2)cs1	3	5	1	13	-3	0
O=C(COC(=O)c1c(Cl)cccc1Cl)Nc1ccccc1Br	15*	9	-4	-10	1	-8
C=CCc1cccc(/C=N/NC(=O)CCC(=O)Nc2ccc(C)cc2)c1O	14*	2	2	-15	-13	13
Cc1ccc2c(c1)N(C(=O)CCC(=O)NCCCN1CCC(Cc3ccccc3)CC1)CCO2	-2	-4	-3	5	-2	1
SMILES	NR3A LBD binder	EBNA-1 inh	TPT1 inhibitor	ZTA counter	Rpn11 block	dFosB act
CCOC(=O)c1sc(NC(=O)Nc2ccc(Cl)cc2)nc1C	28*	-3	-3	-13	-4	-4
CC(=O)Nc1ccc(S(=O)(=O)Oc2cccc(/C=C3\SC(N)=NC3=O)c2)cc1	36*	-2	1	9	1	33*
c1ccc(CNc2nc(-c3ccccc3)nc3ccccc23)cc1	10*	-7	0	-12	6	0
O=C(NN=Cc1ccc(O)c(O)c1)c1ccccc1	/	/	/	/	-5	/
Cc1ccc2nc(C)c(C(=O)N/N=C/c3ccccc3[N+](=O)[O-])cc2c1	-2	11	-1	5	-3	3
CCc1cc(/C(Cc2ccccn2)=N\O)c(O)cc1O	1	8	-5	1	-6	-7
Nc1c(N=Nc2cccc(Cl)c2)c(=O)[nH]n1-c1ccccc1	1	0	-1	-3	0	11
O=C(NCc1ccc2c(c1)OCO2)C1CC(=O)N(CCc2ccc(Cl)cc2)C1 (stereo unspecified)	12*	7	1	6	-5	3
CC(=O)Nc1cc2cc(NS(=O)(=O)c3ccc(C)cc3)ccc2oc1=O	1	2	-2	-15	-5	155*
O=C(O)c1ccc(/C=C2\SC(=S)N(NC(=O)c3ccccc3[N+](=O)[O-])C2=O)cc1	-2	/	/	/	2	-4
CCCC(=O)Nc1c(C(=O)OCC)[nH]c2ccccc12	-1	-10	-2	5	-1	7
CC(C)(C)NC(=O)c1nn(Cc2ccccc2)c(=O)c2ccccc12	0	6	0	14	-12	-2
Cn1ncc2c(NCCc3ccccc3)nc(Cl)nc21	-1	/	/	/	3	-4
Fc1ccc(Nc2cccc3nccnc23)cc1	-1	1	2	3	4	1
O=[N+]([O-])c1ccc(-c2nc(Nc3ccc(O)cc3)c3ccccc3n2)cc1	23*	/	/	/	-9	2
COCC1CCCCN1C(=O)c1cccc(OC2CCN(S(C)(=O)=O)CC2)c1 (stereo unspecified)	-1	-7	-4	-15	-2	-4
CN(C)c1ccc(NC(=O)Nc2cccc(Cl)c2)cc1	22*	16	1	-12	2	-6
CC(=O)Oc1cccc(/C=C2\C=C(c3ccc(C)cc3)OC2=O)c1	-4	2	-3	7	11	-10
CCc1nnc(NC(=O)CSc2ccc(-c3ccc(-n4cccn4)cc3)nn2)s1	35*	-3	-2	-2	-3	-12
CCN1CCS/C1=C\C=C\C1=[N+](CC)CCS1	1	/	/	/	13	2
